Experimental data published in PubChem BioAssay (EPA / NIEHS).
Active and inactive are the calls of the source. The calls were made as follows: active = hit-call score of the fitted dose curve at least 0.9, where 1 is the maximum; inactive = score below 0.9.

Read-out: Bcl-2 (BAX) gene, BAX (gene 581)
Assay: LTEA_HepaRG_BAX: Life Technologies and Expression Analysis (LTEA) Assay for Bcl-2 (BAX) gene using HepaRG (AID 2283470)
Conditions: mRNA level, 48 h; actives raise or lower the signal
Experimental: LTEA_HepaRG is a cell based, multiplexed-readout assay that uses HepaRG, a human liver cell line, with measurements taken at 48 hours after chemical dosing on a 96-well plate.LTEA_HepaRG_BAX is one of 102 assay component(s) measured in the LTEA HepaRG cell culture assay. It is a marker of Cell proliferation, survival, death.Data from the assay component LTEA_HepaRG_BAX was analyzed into 1 endpoint. This assay endpoint, LTEA_HepaRG_BAX, was analyzed with bidirectional fitting relative to DMSO as the negative control and baseline of activity. Using a type of inducible reporter, measures of mRNA induction for gain or loss-of-signal activity can be used to understand regulation of transcription factor activity. To generalize the intended target to other relatable targets, this assay endpoint is annotated to the cell cycle intended target family, where the subfamily is Cell proliferation, survival, death.
A total of 1060 chemcials from the ToxCast library were tested in eight-point concentration-response experiments. Cell culture and cytotoxicity assays were conducted at Thermo Fisher Scientific's Custom Services facility (Madison, WI). A single lot of human HepaRG cells (Thermo Fisher Scientific, Frederick, MD) was used for the cell culture experiments. 96-well format collagen type I coated plates of human HepaRG cells were prepared using established methods. Briefly, cryopreserved HepaRG cells were thawed, plated at a density of approximately 100,000 cells/well in HepaRG Thaw, Plate, and General Purpose media (HPRG770, Thermo Fisher Scientific), and incubated for 48 hours. 0.5% DMSO was selected as vehicle control to balance the requisite need of DMSO in HepaRG cultures to maintain differentiation (for example, baseline metabolism, proportions of hepatocytes vs. cholangiocytes), while enabling further hepatic receptor pathway activation (for example, PXR and CAR) in response to chemical exposure. 48 hours after plating, the culture medium was replaced with HepaRG Serum-Free Incudtion Media. Cells were exposed to each test chemical in duplicate and maintained in CO2 incubators for another 48 hours. Chemical plates were thawed to room temperature and 200x concentrations of treatment groups were prepared. 8-point conentration-reponse curves were made with the highest exposure at 100 uM, followed by half-log dilutions, all in 0.5% DMSO. Each test plate contained variouse controls, induction positive controls (1mM phenobarbital), cytotoxicity positive controls ([…] aflatoxin B1), vehicle controls (0.5% DMSO), and total lysis controls (0.5% DMSO). Cell morphology images were taken using an Essen IncuCyte FLR automated microscope, with six 96-well plates imaged in about 24 minutes. Images were captured and exported and JPEG files. Spent culture media was transfered to black-well plates for the LDH assay, and remaining media was sorted at -80 C for later use. Cells were treated with RLT buffer and frozen until shipped for gene expression analysis. Total RNA was isolated from the cell suspension in 75 uL of Buffer RLT (Qiagen, Germantown, MD 20874) by Quintiles/Expression Analysis (Durham, NC) using a custom isolation procedure. Total RNA from each plate well was transferred to a preamplification plate. Fluidigm's 96.96 Dynamic ArrayTM (Fluidigm, Amsterdam, the Netherlands) technology was used for gene expression analyses by quantitative reverse transcription polymerase chain reaction (qRT-PCR, performed by Quintiles/Expression Analysis, Durham, NC)89. Standard TaqManTM Assays (Applied Biosystems/ThermoFisher Scientific, Foster City, CA) were used to assess the expression of 93 genes selected based on their selectivity and sensitivity to important hepatic receptors known to be modulated by environmental chemicals; importance in human hepatocyte functionality; and hepatotoxicity. […]

SMILES	outcome	AC50
CCCCCCCCCCCCc1cccc(S(=O)(=O)O)c1	inactive	
CC(C)(C)c1ccccc1O	inactive	
N#Cc1cccnc1	inactive	
OCCN(CCO)CCO	inactive	
O=C(N[C@H]1CN2CCC1CC2)c1ccc2c(c1)OCCO2	inactive	
Cc1cc(C)cc(C)c1	inactive	
CC(C)O.CC(C)O.OCCN(CCO)CCO.OCCN(CCO)CCO.[Ti]	inactive	
Clc1cccc(Cl)c1	inactive	
Clc1cccc(Cl)c1Cl	inactive	
Oc1cc(Cl)c(Cl)cc1Cl	inactive	
O=C(O)C1(c2ccc3c(c2)OC[C@H](Cc2ccc(-c4ccccc4)cc2)[C@H]3O)CCCC1		66.2 µM (active)
CN(C)C(=S)S	inactive	
Oc1c(Cl)cc(Cl)cc1Cl	inactive	
COc1ccccc1N	inactive	
